Assay results reported in PubChem BioAssay (NCI).
Compounds without any hit were thinned out: in the full panel of roughly 83,000, 20% have a hit.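 Note: values are percent growth. 100 is the growth of untreated cells, values between 100 and 0 indicate rising inhibition; between -100 and 0 indicates cell death.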 Values without a mark were called inactive. Activity calls are given as the source filed them. Rule for the calls: active = growth percent below 10; inactive = the rest.

Tests used:
Assay in all cases: NCI-60 one-dose screen, 48 h (100 = growth as untreated, 0 = no growth, -100 = all killed)
Details in all cases: 10 µM unless noted
NCI-H23 lung = system: NCI-H23 lung
NCI-H226 lung = system: NCI-H226 lung
NCI-H322M lung = system: NCI-H322M lung
HOP-62 NSCLC = system: HOP-62 NSCLC
NCI-H460 lung = system: NCI-H460 lung
HOP-92 NSCLC = system: HOP-92 NSCLC
NCI-H522 lung = system: NCI-H522 lung
A549/ATCC NSCLC = system: A549/ATCC NSCLC
786-0 renal = system: 786-0 renal
COLO 205 colon = system: COLO 205 colon

Row | SMILES | growth (NCI-H23 lung) | growth (NCI-H226 lung) | growth (NCI-H322M lung) | growth (HOP-62 NSCLC) | growth (NCI-H460 lung) | growth (HOP-92 NSCLC) | growth (NCI-H522 lung) | growth (A549/ATCC NSCLC) | growth (786-0 renal) | growth (COLO 205 colon)
1 | Cc1csc2ccc(Cl)cc12 | 97.8% | 104% | 101% | 96.6% | 106% | 104% | 89% | 109% | 105% | 105%
2 | CCN(CC)CC#CCOC(=O)[C@]1(C)CCC[C@@]2(C)[C@H]1CC(C=O)=C1C=C(C(C)C)CC[C@@H]12 | 60.2% | 76% | 94.5% | 74.8% | 64% | 44.8% | 53.3% | 62.4% | 58.3% | 44.5%
3 | CCN(C(=O)CN1CCN(c2cc3c(cc2F)c(=O)c(C(=O)O)cn3C2CC2)CC1)c1nc(-c2ccc(OC)cc2)cs1 | 66% | 85.8% | 38.8% | 80.9% | -2.51% (active) | 40% | 49% | 11.4% | 102% | 63.7%
4 | CCCCN(CCCC)CCC(C)(O)c1cc2ccccc2c2ccccc12 (stereo not given) | 83.8% | 107% | 73.5% | 106% | 90.1% | 44.2% | 91.4% | 83.5% | 103% | 92.7%
5 | CCOC(=O)c1nc(Nc2cc(C)[nH]n2)c2ccccc2n1 | 95.1% | 81% | 90.7% | 103% | 79.7% | 86.3% | 92.2% | 96.5% | 82.6% | 104%
6 | Cc1cc2cc3cc(C)c(N(C)C)cc3[n+](C)c2cc1N(C)C | 28.3% | 51.6% | 25.4% | 30% | 10.9% | -34.6% (active) | -5.03% (active) | 25.8% | 26.7% | -19.2% (active)
7 | O=C1C=CC(Nc2ccccc2[N+](=O)[O-])C1Nc1ccccc1[N+](=O)[O-] (stereo not given) | 6.85% (active) | -41.7% (active) | 79.1% | 90.9% | 59% | -56.5% (active) | -90.1% (active) | 92.2% | -76.7% (active) | -79.2% (active)
8 | O=C1CCc2c(sc3[nH]c(=S)n(Cc4ccccc4)c(=O)c23)C1 | 0.541% (active) | 51.2% | 30.1% | 10.2% | 3.94% (active) | -19.5% (active) | 2.03% (active) | 13.9% | 30.9% | 32.3%
9 | Cc1cccc(NC(=O)c2sc3nc4c(cc3c2N)C(=O)CCC4)c1 | 53.1% | 56.6% | 37.2% | 42.9% | 6.09% (active) | 64.5% | 11.7% | 31.4% | 31.3% | 3% (active)
10 | O=C(CCCN1CCOCC1)Nc1ccc(Cn2nnc3c2C(=O)c2nnn(Cc4ccc(NC(=O)CCCN5CCOCC5)cc4)c2C3=O)cc1 | -6.94% (active) | 97.8% | 21% | 73.9% | 22.4% | -20.9% (active) | -34.9% (active) | 83.8% | 101% | -70.5% (active)
11 | CN1CCN(c2ccc3nc(-c4ccc5nc(-c6ccc(OCCC(C)(C)C)cc6)[nH]c5c4)[nH]c3c2)CC1 | -3.61% (active) | 95.3% | 40.7% | 21.5% | -80% (active) | 69.6% | -38% (active) | -45.3% (active) | -60.2% (active) | 5.08% (active)
12 | C(=N\Nc1ccccn1)/c1ccccn1 | 12.1% | 16% | 15.7% | 19.2% | 7.9% (active) | 79.1% | -9.71% (active) | 12.2% | -41.9% (active) | 34.6%
13 | CCN(CC)CC(C)Nc1ccc([N+](=O)[O-])c2sc3ccccc3c(=O)c12 (stereo not given) | 33.5% | 24% | 26.6% | 46.2% | 9.64% (active) | 7.52% (active) | 0.683% (active) | 14.2% | 16.3% | 10.8%
14 | CC[C@H](Nc1cc(C)nc(N)n1)c1nc2cccc(NCc3ccc(C(=O)NO)cc3)c2c(=O)n1-c1ccccc1 | -6.84% (active) | 64.7% | 47.7% | 34.5% | 30.1% | -3.07% (active) | -63.7% (active) | 60.1% | 44.1% | -51.8% (active)
15 | CCOC(=O)C(C#N)C1CCCCC1 (stereo not given) | 93.6% | 83.4% | 92.1% | 90.4% | 123% | 80.7% | 96.9% | 105% | 105% | 127%
16 | Cc1cc2c(cc1C)NC1=C(N2)OC(c2c3ccccc3cc3ccccc23)C1=O (stereo not given) | 15.2% | 52% | 45.9% | 31.9% | 2.12% (active) | 71.9% | -5.18% (active) | 26.7% | 29.9% | -40.7% (active)
17 | COc1cc2c(cc1O)CCc1cc(O)cc(OC)c1-2 | 99.3% | 87.4% | 101% | 105% | 93.8% | 103% | 61.5% | 87.6% | 97.1% | 110%
18 | COc1ccc(-n2cc(-c3ccccc3)c3c(SCC(=O)N/N=C/c4ccc([N+](=O)[O-])cc4)ncnc32)cc1 | 88.9% | 84.2% | 106% | 100% | 113% | 98.3% | 91.5% | 105% | 95.3% | 109%
19 | CCN(CC)CCCC(C)Nc1ccnc2c(OC)cccc12 (stereo not given) | 106% | 111% | 141% | 108% | 125% | 130% | 104% | 106% | 113% | 114%
20 | Cc1ccc2cnc(N)c(C#Cc3cncc(C(=O)Nc4ccc(CN5CCN(C)CC5)c(C(F)(F)F)c4)c3)c2c1 | -63.8% (active) | -75.8% (active) | -97.2% (active) | -85.2% (active) | -78.8% (active) | -80.9% (active) | -71% (active) | -79.4% (active) | -79.6% (active) | -70.3% (active)
